The panel holds about 83,000 compounds, 20% with a hit somewhere; the sample as a whole holds those more often.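 Cell lines were cultured in 96-well plates, exposed to a single compound concentration, and assessed for percent growth 48 hours later.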 Values without a mark were called inactive. The source made the active and inactive calls. The calls were made as follows: active = growth percent below 10; inactive = the rest.

This assay deals with HL-60(TB) leukemia. As to the kind of experiment: NCI-60 one-dose screen, 48 h (100 = growth as untreated, 0 = no growth, -100 = all killed). The settings on record: 10 µM unless noted.
As to `COc1ccc2c(c1)oc1c(C)c3c(c(C)c12)C(=O)N(Nc1ccccc1)C3=O`, the growth was 107%.

Turning to `NCCNc1nc(Nc2ccc(-c3nc4ccccc4[nH]3)cc2)c2cn[nH]c2n1`, the growth was 91.9%.

On to `COc1cc(-c2ccc3c(c2)NC(=O)/C3=C\c2ccc[nH]2)ccc1O`, for which the growth is -12.6% (active).

For `CCN(CC)CCCNC(=O)c1ccc(N)cc1`, the growth was 76.5%.

`Cc1cc2c(C#N)n3c(c2cc1C)C(=O)C(c1ccccc1)Oc1ccccc1-3` (stereo unspecified): the growth was 36.3%.

`O=C(/C=C/c1ccc(Br)cc1)c1ccccc1`: the growth is 81.5%.

Consider `O=C(/C=C(O)/C=C/c1cccc2[nH]ccc12)/C=C/c1cccc2[nH]ccc12`, for which the growth was 39.4%.

`Cc1c(Cl)cccc1NCN1C(=O)c2ccccc2C1=O`: the growth is 113%.

As for `NC(=O)c1nc2c([nH]c1=O)CCCC2`, the growth is 101%.

Regarding `O=C(CSc1nc2sc3c(c2c(=O)n1-c1ccc(Cl)cc1)CCCC3)Nc1nc(-c2cccc(Br)c2)cs1`, the growth was 101%.

Turning to `Cc1ccccc1OC(=O)c1cccc(Cl)c1`, the growth was 60.4%.

Take `CC(=O)O[C@H]1CC[C@]2(C)[C@H]3CC[C@@H]4[C@H]5[C@H](C(C)C)CC[C@]5(C(=O)OCC(CO)(CO)N=C(N)N)CC[C@@]4(C)[C@]3(C)CC[C@H]2C1(C)C`: the growth was -24.7% (active).

In the case of `CCCCCCCCSc1ncnc2c1ncn2CO`, the growth is 94.5%.

For `C=C1CC2(OC1=O)C(=O)N(CCCN1C(=O)C3(CC(=C)C(=O)O3)c3ccccc31)c1ccccc12` (stereo unspecified), the growth was -26.5% (active).

With `O=C1NC(=Nc2ccc(O)cc2)S/C1=C\c1cccs1`, the growth is -4.12% (active).

As to `C=C1C(=O)O[C@@H]2[C@@H]3O[C@@](C)(CC/C=C(\C)CCC[C@@H]2C)[C@H](O)C[C@@H]13`, the growth is 14.4%.

As to `CCN(CC)CC(=O)Nc1ccc2ncnc(Nc3ccc(Oc4cccc(F)c4)c(Cl)c3)c2c1`, the growth was 16.2%.

With `CC(=O)c1cc2c(N)c(C(=O)Nc3cccc(Cl)c3)sc2nc1C`, the growth was 48.9%.

Regarding `COc1cc(C2Cc3ncccc3-c3[nH]c(=O)c4cccnc4c32)cc(OC)c1OC` (stereo unspecified), the growth was -2.08% (active).

With `CSc1nc(=O)n(Cc2ccc(Cl)cc2)c(=O)[nH]1`, the growth was 105%.

`CCCCCCCCCCCCCCCCCC(=O)NCCNC(=O)CCCCCCCCCCCCCCCCC`: the growth is 67.8%.

For `CCc1n(Cc2ccc3ccccc3c2)c2ccccc2[n+]1Cc1ccc2ccccc2c1`, the growth was 14.3%.

As for `C[C@H](CCCC(=O)NCC#CCN1CCN(C)CC1)[C@H]1CC[C@H]2[C@@H]3CC[C@@H]4CC(=O)CC[C@]4(C)[C@H]3CC[C@]12C`, the growth is 94.3%.

For `CC(=O)Nc1ccc(CC#N)cc1Br`, the growth is 123%.

As for `COC(=O)c1c2c(c(C)[n+]([O-])c1C)C(=O)C(NCCN1CCOCC1)=CC2=O`, the growth was 52.4%.

As for `CN1CCN(CCCOc2ccc3nc(Nc4ccc(F)c(F)c4)ccc3c2)CC1`, the growth is 46.8%.

Values taken from PubChem BioAssay (NCI).
